JMJD2A Tudor inh: qHTS Assay for Inhibitors of JMJD2A-Tudor Domain. Potency, µM (top dose mostly 114 µM), actives largely listed as inhibitors. AlphaScreen JMJD2A-Tudor / H3K4me3 peptide binding. Lysine-specific demethylase 4A (Homo sapiens), O75164. AID 504339, 2011. actives 4.4% (n = 390,000); note: nearly all actives have a fitted effect of over 50% in size
BAZ2B block: qHTS Assay for Inhibitors of BAZ2B. Bromodomain adjacent to zinc finger domain protein 2B (Homo sapiens), Q9UIF8. AlphaScreen BAZ2B-H3K14Ac peptide displacement. Potency, µM (titrated, usually from 114 µM), most hits filed as inhibitors. actives 4.4% (n = 360,000); note: nearly all actives have a fitted effect of over 60% in size
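Compounds, titrated to a top concentration of 110 uM, were incubated 30 min at room temperature with preformed BAZ2B/acetyl-K14 H3 peptide complex (50 nM each). Proximity signal was measured by AlphaScreen after 20 min with beads.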
CtBP-E1A inh: qHTS Assay for Inhibitors of the CtBP/E1A Interaction | CtBP / adenovirus E1A interaction (AlphaScreen) | AlphaScreen GST-E1A/His-CtBP binding, 1536-well; stronger effect = lower value | activity change, % (no concentration beside the values) | actives 0.49% (n = 340,000) | AID 651724, 2012; in the data active = activity change below about -65%; inconclusive = mostly about -30% to -63%
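GST-E1A and His-tagged CtBP (125 nM each as 5X stock) were preincubated with pin-transferred compound for 2 h at 37 °C in the dark, then glutathione donor and nickel acceptor beads were added for 1 h before AlphaScreen reading.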
G9a block: qHTS Assay for Inhibitors of Histone Lysine Methyltransferase G9a. Histone-lysine N-methyltransferase EHMT2 (Homo sapiens), Q96KQ7. G9a H3K9 monomethylation, AlphaScreen, 2 h. Potency, µM (titrated, usually from 102 µM), hits mostly inhibitors. actives 8.8% (n = 350,000). AID 504332, 2011; note: nearly all actives have a fitted effect of over 75% in size
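Step 1: enzyme (final 20 nM) with compound, 15 min RT. Step 2: substrate peptide 500 nM and SAM 20 uM, 2 h RT. Step 3: anti-H3K9me1 antibody and AlphaScreen beads, 10 min, then plate read.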
HP1b chromo inh: HTS for Inhibitors of HP1-beta Chromodomain Interactions with Methylated Histone Tails; actives 0.56% (n = 390,000); Potency, µM (highest dose often 114 µM), hits mostly inhibitors; AlphaScreen HP1-beta / biotin-H3K9me3 peptide binding; note: nearly all actives have a fitted effect of over 70% in size
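AlphaScreen: HP1-beta (50 nM) preformed 30 min with biotin-H3(1-18)K9me3 peptide (50 nM) in PBS pH 7.4, 0.01% Tween-20. Compound added for 30 min at RT, then streptavidin donor/nickel chelate acceptor beads (10 ug/mL) for 30 min.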
Six1-Eya2 blk: qHTS Assay for Inhibitors of the Six1/Eya2 Interaction | Homeobox protein SIX1 (Homo sapiens) + Protein phosphatase EYA2 (Homo sapiens), … | AlphaScreen GST-Six1/His-Eya2 binding, biochemical; stronger effect = lower value | activity change, % (test concentration not listed) | actives 0.56% (n = 360,000) | AID 651725, 2012; in the data active = activity change below about -65%; inconclusive = mostly about -30% to -63%
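Six1/Eya2 binding was read as AlphaScreen signal after compounds were pinned into GST-Six1 plus His-tagged Eya2 (5X stock 250/500 nM) in pH 8.0 Tris/NaCl/TCEP buffer, beads added, then incubated 1 h, 37 C, dark.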
Numbers stand for hits; - = inactive; ? = inconclusive; . = not tested or not shown; [ ] = dose if it differs, or a comment. The list is not random: actives were taken first. Their share in the collection is about 10%. Unless noted, calls come from the whole dose curve; as a rule, active = well fitted inhibition curve with a large enough effect; inconclusive = small, poorly fitted or top-dose-only effect; inactive = no such curve, though single readings can be large or run the other way.

SMILES | JMJD2A Tudor inh | BAZ2B block | CtBP-E1A inh | G9a block | HP1b chromo inh | Six1-Eya2 blk
O=C(NCc1cccnc1)/C(=C/c1ccc(-c2ccc(Cl)cc2)o1)S(=O)(=O)c1ccccc1 | ? | ? | - | - | - | -
Cn1c(NCCCO)nc2c1c(=O)n(Cc1cccc(F)c1)c(=O)n2C | - | - | . | - | - | .
CCN(CC)c1ccc2c(c1)CCCN2 | . | 45µM | . | 1.8µM | . | .
CNC(=O)CN1C(=O)NC(Cc2c[nH]c3ccccc23)C1=O (configuration not stated) | - | - | - | - | - | -
Cc1cccc(C(=O)Nc2cc3c(cc2N2CCCCC2)n(C)c(=O)n3C)c1 | - | 50.1µM | . | - | - | .
O=S(=O)(c1cccs1)N1CCN(c2ccc(O)cc2)CC1 | - | - | - | 35.5µM | - | -
Cn1c(NC(=O)c2cc(Br)ccc2Cl)cc(=O)n(C)c1=O | - | - | - | ? | - | -
Nc1ncnc2c1ncn2[C@@H]1O[C@H](C(=O)NCCCN2CCCC2=O)[C@@H](O)[C@H]1O | . | . | - | . | . | -
Cc1oc2ncnc(N3CCOCC3)c2c1C(=O)NCc1ccccc1 | - | - | . | - | - | .
CCCn1c2ccccc2c2cnn(CC(=O)N(CCCOC)Cc3ccco3)c(=O)c21 | - | - | . | - | - | .
COc1cc(/C=C(\NC(=O)c2ccccc2)C(=O)NC(C(=O)O)c2ccccc2)cc(OC)c1OC (configuration not stated) | - | - | - | 39.8µM | - | -
Cc1ccc(NC(=O)c2cccc(S(=O)(=O)N(C)c3ccccc3)c2)cc1S(=O)(=O)N1CCOCC1 | - | - | - | - | - | -
CCOc1ccc(N2C(=O)CS/C2=C(\C(Cl)=C(Cl)Cl)[N+](=O)[O-])cc1 | 5µM | 50µM | - | 32µM | - | -
Clc1ccc(Cn2ncc3c(N4CCN(c5ccccc5)CC4)ncnc32)cc1 | . | . | - | . | . | -
S=c1[nH]c2cc3c(cc2[nH]1)OCCO3 | - | - | - | 3.5µM | - | -
CCc1nnc(N/N=C/c2cccs2)n1N | - | - | - | 50µM | - | -
CCCc1nc2c(C)cc(Br)cn2c1Cc1ccccc1C(F)(F)F | . | . | - | . | . | -
FC(F)(F)c1cccc(-c2nnc3ccc(C(F)(F)F)cn23)c1 | - | - | - | 35µM | - | -
COc1cc(OC)cc(-c2nnc(SCC(=O)N3CCCC3)o2)c1 | - | - | - | - | - | -
COc1ccc(NC(=O)CSc2n[nH]c(-c3ccccn3)n2)cc1 | 3.98µM | 3.55µM | -79.2 | - | - | -92.4
CSc1ccccc1C(=O)Nc1ncn[nH]1 | 79µM | ? | . | 1.6µM | - | -
CCOC(=O)N1CCN(c2c(Nc3ccc4c(c3)OCCO4)c(=O)c2=O)CC1 | - | - | - | ? | - | -
NS(=O)(=O)c1ccc(NC(=O)CN2CCN(S(=O)(=O)c3ccc(F)cc3)CC2)cc1 | 14µM | - | - | - | - | -
O=C(NNc1ncnc2c1cnn2-c1ccccc1)c1cccc(Cl)c1 | - | - | . | ? | - | .
CC(=O)Nc1ccc(-c2nnc(SCc3ccc(C)cc3)n2C)cc1 | - | - | - | 5µM | - | -
SMILES | JMJD2A Tudor inh | BAZ2B block | CtBP-E1A inh | G9a block | HP1b chromo inh | Six1-Eya2 blk
CC(=O)Oc1ccc2nc(-c3ccco3)oc(=O)c2c1 | 28µM | - | - | - | - | -
Nc1nnc(CC(=O)N/N=C/c2ccc(-c3ccc(F)cc3)o2)s1 | - | - | - | - | - | -
C(=C\c1ccccc1)/C=N/Nc1nc(N2CCCCC2)nc(N2CCCCC2)n1 | - | - | - | -[0.501 µM] | - | -
COc1ccc(N2CCN(CCCNC(=O)C(=O)c3c(C)[nH]c4ccccc34)CC2)cc1 | 44.7µM | 28.2µM | - | -[0.0925 µM] | ? | -
COc1cc(O)c(C(CC(=O)N2CCN(c3ccccc3)CC2)c2cc(OC)c(OC)c(OC)c2)c(OC)c1 (configuration not stated) | - | - | - | - | - | -
O=C(c1ccc2ccccc2c1)C1CCCN(S(=O)(=O)c2cccnc2)C1 (configuration not stated) | - | - | - | . | - | -
O=C(Nc1nnc(N2CCCCCC2)s1)Nc1ccccc1C(F)(F)F | - | - | . | - | - | .
COc1cccc(CN2CCNC(=O)C2CC(=O)NCCn2ccc3ccccc32)c1OC (configuration not stated) | ? | ? | . | 40µM | - | -
CCC1Cc2c(nc(N)c3c(N)nc(N4CCCCC4)c(C#N)c23)O1 (configuration not stated) | - | - | - | - | - | -
COc1ccc(OC)c2c1CCC1(C2)NC(=O)NC1=O (configuration not stated) | . | . | - | . | . | -
CCN1CCN(c2ccc(S(=O)(=O)N3CCCCC3)cc2NC(=O)COc2ccccc2)CC1 | ? | ? | - | 50µM | - | -
Cc1ccc(O)c2ncccc12 | . | . | . | -[12.7 µM] | . | .
Cc1cc(C(=O)NNC(=S)NCc2ccco2)nn1C | - | - | . | - | - | -
CCOc1ccccc1-c1nc(C(N)=O)c2c(n1)n(-c1ccc3c(c1)OCO3)c(=O)n2C | - | - | . | - | - | .
Nc1nc(CN2CCN(c3ccccc3)CC2)nc(N2CCCc3ccccc32)n1 | 50µM | ? | - | 50µM | - | -
C=CCn1c(CSCc2ccccc2)nnc1SCC(=O)N1CCN(c2ccccc2)CC1 | - | - | - | 25µM | - | -
Nc1ccc(Nc2ccccc2)c(Cl)c1 | ? | 50µM | - | ? | ? | ?
NC(=O)CSc1nnc(-c2ccccn2)n1Cc1ccco1 | - | - | - | - | - | -
CCOC(=O)C1CCN(C(=S)Nc2ccc(S(N)(=O)=O)cc2)CC1 | ? | - | - | 10µM | ? | -
CCOc1cc(C(=O)CSc2nnc(CNc3ccc(Cl)cc3)o2)ccc1NC(=O)CC | - | - | - | - | - | -
c1ccc(CSc2ccc(-c3ccco3)nn2)cc1 | - | - | - | 25µM | - | -
C[C@@H]1CCN(C(=O)[C@H](CCCNC(=N)N)NS(=O)(=O)c2cccc3c2NC[C@H](C)C3)[C@@H](C(=O)O)C1 | . | . | . | - | . | .
